RORgamma inh: inhibitors of mouse ROR gamma transcriptional activity; Drosophila S2 Gal4-RORgamma UAS-luciferase reporter, 20 h; hit rate 5.4% among 310,000; Potency, µM (top dose mostly 53.6 µM), for inactives: at the highest dose activity change, negative = inhibition, usual class: inhibitors; further: potency means the concentration at half of the fitted maximal effect; on the % scale 0 is the no-effect control and ±100 the full control effect; nearly all actives have a fitted effect of over 60% in size
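Drosophila S2 cells stably expressing Gal4-DBD/mouse RORγ fusion under metallothionein promoter plus UAS-luciferase; compound 1 h, then 700 uM CuSO4 induction for 20 h at ambient temperature; inhibition read as reduced luminescence.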
a7 integrin act: activators of alpha7 integrin expression for muscular dystrophy | alpha7betagal myoblasts, beta-gal FDG fluorescence, 48 h | Potency, µM (doses to about 38.3 µM), inactives show at the top dose activation, hits mostly activators | hit rate 0.064% among 350,000 | AID 624291;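 further: potency means the concentration at half of the fitted maximal effect; 100% = response of the positive control SU9516; nearly all actives have a fitted effect of over 60% in size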
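Alpha7betagal+/- myoblasts (passage 13) were plated 16-24 hr, then exposed to compounds (1:260 dilution of DMSO stock) for 48 hours at 37C. After MPER lysis, β-galactosidase reporter activity was read as FDG fluorescence (ex 480/em 540) after 30 minutes.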
Gal4-VP16 FLuc: Gal4-VP16 reporter inhibition counter-screen | Drosophila S2 Gal4-VP16 UAS-luciferase, luminescence, 20 h | Potency, µM (top dose mostly 53.6 µM), inactives show top-dose activity, negative = inhibition, actives largely listed as inhibitors | hit rate 3.5% among 310,000 | AID 2546;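 further: Gal4-VP16 expression switched on by copper sulfate through the metallothionein promoter; potency means the concentration at half of the fitted maximal effect; on the % scale 0 is the no-effect control and ±100 the full control effect; nearly all actives have a fitted effect of over 50% in size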
ERG Ets-DNA blk: ERG Ets/DNA interaction inhibition; Potency, µM (titrated, usually from 76.9 µM), inactives show at the highest dose FP activity, negative = inhibition, most hits filed as inhibitors; P11308; fluorescence polarization, His-ERG Ets domain / labelled DNA; hit rate 0.028% among 370,000; active means well fitted inhibition curve with a large enough effect in the polarisation, with a control signal flat; inconclusive means small, poorly fitted or top-dose-only effect, or effect the other way, or a change in a side signal; inactive means no such curve, though single readings can be large or run the other way; the % refers to the polarisation;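 further: polarization taken with two DNA probes labelled with fluorescein and Texas red; potency means the concentration at half of the fitted maximal effect; % of control where 0% means no effect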
Target sequence (P11308 whole entry, looked up, the tested form may be a part): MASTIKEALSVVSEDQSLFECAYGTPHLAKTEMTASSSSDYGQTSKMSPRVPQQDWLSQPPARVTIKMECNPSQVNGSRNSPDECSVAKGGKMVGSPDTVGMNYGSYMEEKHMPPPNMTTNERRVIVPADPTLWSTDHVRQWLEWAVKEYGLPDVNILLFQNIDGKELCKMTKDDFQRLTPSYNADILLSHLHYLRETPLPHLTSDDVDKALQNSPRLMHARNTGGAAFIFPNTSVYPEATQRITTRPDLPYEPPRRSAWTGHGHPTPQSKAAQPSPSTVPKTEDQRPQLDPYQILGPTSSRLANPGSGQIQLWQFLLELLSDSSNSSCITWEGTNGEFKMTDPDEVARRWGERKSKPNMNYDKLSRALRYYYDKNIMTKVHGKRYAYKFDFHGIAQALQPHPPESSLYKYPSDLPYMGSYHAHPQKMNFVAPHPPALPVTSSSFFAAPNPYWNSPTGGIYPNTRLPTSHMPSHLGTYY
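His-tagged ERG Ets domain (1 uM in the protein solution; 300mM KCl, 50mM Tris-HCl, 1mM EDTA, 1mM DTT, pH 7.5) received compound, then a probe mix of 5 nM fluorescein-DNA and 100nM Texas-615-DNA. Fluorescence polarization was read for both dyes.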
Giardia killer: kills Giardia lamblia. Giardia lamblia trophozoite viability. activity change, % at 7.66 µM, hits read low. hit rate 0.15% among 340,000; in the data active means activity change below about -80%; inconclusive means between about -30% and that limit;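 further: parasites exposed to compound for two days anaerobically before the ATP read; on the % scale 0 is the no-effect control and ±100 the full control effect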
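Viability, read as ATP luminescence: trophozoites at 100 cells/well, compound added, 48 hrs anaerobic at 37 deg C, then 15-30 min room-temperature development before reading.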
An asterisk follows results filed as active; u = inconclusive; x = not tested or not shown; [ ] = dose if it differs, or a comment. Shown is part of a subset that was picked to be rich in hits. Unless noted, the call rests on the fitted dose curve; in most records, active means well fitted curve in the direction sought with a large enough effect; inconclusive means small, poorly fitted or top-dose-only effect, or another doubt; inactive means no such curve, though single readings can be large; an effect the other way counts as inactive or inconclusive.

SMILES	RORgamma inh	a7 integrin act	Gal4-VP16 FLuc	ERG Ets-DNA blk	Giardia killer
COc1cccc(-n2ccnc2SCC(=O)Nc2c(C)cc(C)cc2C)c1	x	x	x	0%	x
Cc1c(Cl)cccc1NC(=S)N1CCc2ccccc2C1	10µM*	14%	u	-1%	8
CC(C)(C)n1cnc2cc(NCc3cccs3)ccc21	11µM*	-49%	5%[10 µM]	-6%	-6
S=C1NC2=C(CCCC2=C2SCCCS2)C(c2ccccc2)N1 (centres undefined)	u	43%	7.9µM*	-4%	-20
O=S(=O)(c1cccnc1)N1CCN(c2nc(-c3cccs3)nc3ccccc23)CC1	x	x	x	x	-6
CC(C)(C)c1ccc(C(=O)NNC(=S)NCc2ccco2)cc1	10µM*	-21%	-25%	-15%	-15
COc1ccc(-c2csc(NC(=S)NC(=O)c3ccco3)n2)cc1	7.1µM*	-1%	-2%	0%	-16
Cc1noc(C)c1CSc1ncnc2sc(C)c(C)c12	7%	-9%	-4%	9%	-4
Cc1ccc(N(C)C(=O)Cn2ncc3c([nH]c4ccccc43)c2=O)cc1C	x	x	x	2%	x
O=C(/C=C/c1cn(-c2ccccc2)nc1-c1cccnc1)c1ccco1	6.3µM*	-76%	u	6%	-6
Cc1c(Cl)sn(-c2ccc(Cl)cc2)c1=O	1.6µM*	-43%	2.8µM*	-6%	-3
Cc1cccc(NC(=O)c2ccc([N+](=O)[O-])o2)n1	11µM*	-59%	u	-9%	u
Cc1ccc(OCC(=O)Nc2cc(-c3cccc(C)c3)nn2-c2ccccc2)cc1	x	x	x	8%	x
CCOc1ccccc1NC(=S)NNS(=O)(=O)c1c(C)cc(C)cc1C	10µM*	-17%	14µM*	1%	7
CC[n+]1ccc(/C=C/c2c[nH]c3ccccc23)cc1	15%	-67%	13µM*	5%	11
COc1ccc(OCC(=O)NNc2c3ccccc3nc3ccccc23)cc1	0.35µM*	-5%	7.1µM*	-2%	-3
O=[N+]([O-])c1ccc(NC(=S)N2CCN(c3ccc(F)cc3)CC2)cc1	-19%	12%	-15%	9%	7
CC1(C)Cc2nc3[nH]c(=S)[nH]c(=O)c3cc2CO1	-3%	2%	3%	105%	6
C=CCNC(=S)Nc1ccc(C)c(S(=O)(=O)N2CCCCC2)c1	11µM*	17%	-1%	-8%	19
CC(C)(C)Sc1ccc2nc3c(n2c1)CCCC3	4µM*	-40%	11µM*	-2%	0
O=C(CCCN1C(=O)c2ccccc2C1=O)NCCN1C(=O)S/C(=C\c2cccs2)C1=O	-3%	-6%	-6%	9%	10
O=C(CN1C(=O)CC(c2ccco2)Sc2ccccc21)Nc1cccc(C(F)(F)F)c1 (centres undefined)	x	x	x	-1%	x
O=S(=O)(c1ccc2oc(=S)[nH]c2c1)N1CCCCC1	-1%	-2%	2%	-1%	-6
C=CC[C@@H]1C=C[C@H](O/N=C2\c3cc(OC)ccc3O[C@H](c3cccc(OC)c3)[C@H]2O)[C@H](CO)O1	4%[10 µM]	x	-8%[10 µM]	x	x
Oc1cccc2ccc(/C=C/c3ccccc3Cl)nc12	4µM*	-50%	4.5µM*	0%	4
SMILES	RORgamma inh	a7 integrin act	Gal4-VP16 FLuc	ERG Ets-DNA blk	Giardia killer
Cc1nnc(SCC(=O)c2cc(C)n(C3CC3)c2C)s1	10%	3%	-6%	1%	-11
Cc1cc(N/N=C/c2ccc3c(c2)OCO3)nc2ccccc12	13µM*	8%	-11%	1%	24
Cc1cc(C)n2nc(C(=O)N/N=C/c3ccccc3Cl)nc2n1	16%	17%	7%	-1%	0
c1ccc(OCCn2cnc3ccccc32)cc1	8%	21%	3%[0.365 µM]	4%	-7
COc1ccc2nc(NC(=O)c3sc4nc(C)cc(C)c4c3N)sc2c1	0.04µM*	9%	u	-3%	-24
Cc1oc(-c2cccs2)nc1CN1CCN(CC(C)C)C(CCO)C1 (centres undefined)	4%	8%	-18%	-7%	19
COc1ccccc1NC(=O)CSCc1cc(=O)c2c(C)cc(C)cc2[nH]1	x	x	x	-4%	x
CCCOc1ccc(C(=O)NC(=S)N2CCN(c3ncc4c(=O)c(C(=O)O)cn(CC)c4n3)CC2)cc1	x	-1%	x	x	x
N/C(=N\OC(=O)c1ccc2ccccc2c1)c1ccncc1	-30%	u	-21%	-6%	-11
CN(C)c1ccc(/C=N/N=C/c2ccccc2O)cc1	7.9µM*	-25%	u	-8%	10
COc1ccc(-c2nc(NC3=NCCCCC3)sc2C)cc1	10µM*	u	4%	-6%	-2
O=C(CN1C(=O)NC2(CCCC2)C1=O)OCc1ccc(Cl)cc1Cl	x	-11%	x	1%	8
CCN(CC)S(=O)(=O)c1ccc(C(=O)Nc2ncn(Cc3ccccc3)n2)cc1	-42%	11%	-3%	-13%	-9
Cc1ccc(Cc2cnc(NC(=O)c3cccs3)s2)cc1	3.5µM*	-19%	8.9µM*	-11%	-5
CC(C)NC(=S)NC(=O)c1ccc(Cl)cc1Cl	8.9µM*	6%	10µM*	1%	-19
CN(Cc1cn[nH]c1-c1ccc(-c2ccccc2)cc1)CC1CCOCC1	-11%	u	-2%	-6%	17
COc1ccc(C)cc1NC(=O)CN1CCN(C/C=C/c2ccccc2)CC1	10µM*	-33%	u	-10%	1
CCCNC(=S)Nc1ccc(Cl)cc1Cl	11µM*	-22%	u	1%	-17
CC(C)c1ccc(NC(=O)Cn2nnc(C(=O)NCc3ccc4c(c3)OCO4)c2N)cc1	-17%	-8%	-5%	9%	15
O=C1C(SCCO)=C(SCCO)C(=O)c2ccccc21	0.63µM*	x	0.79µM*	13µM*	3
CCn1cnc2cc(NCc3ccc(C)cc3)ccc21	u	-10%	u	x	21
CC(=NCCN1CCNCC1)C1=C(O)CC(C)(C)CC1=O	-12%	23%	-1%	x	9
C=CCNC(=S)NNc1nc2sc3c(c2c(=O)[nH]1)CC(C)(C)OC3	5.6µM*	4%	10µM*	1%	u

Screening data: PubChem BioAssay, National Center for Advancing Translational Sciences (NCATS)
